About 83,000 compounds went through this panel and 20% of them were active in at least one assay; those are over-represented in the sample as a whole.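 96-well plates, one dose, 48 hours. Percent growth reported; active if below 10.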 Unmarked numbers belong to inactive results. The source made the active and inactive calls.
system: NCI-H322M lung; assay: NCI-60 one-dose screen, 48 h (100 = growth as untreated, 0 = no growth, -100 = all killed); details: 10 µM unless noted
Experimental: Growth inhibition of the NCI-H322M human Non-Small Cell Lung tumor cell line is measured as a screen for anti-cancer activity. Cells are grown in 96 well plates and exposed to the test compound for 48 hours. Compounds are tested at a single concentration, which is 10^-5 M for most compounds. The reported endpoint is percent growth (GI% or GIPRCNT), where numbers from 0 - 100% represent growth inhibition, and numbers from -100% - 0 represent cell death. For example, a value of 40 represents 60% growth inhibition. A value of 0 means no net growth occurred over the course of the experiment. A value of -40 indicates 40% of cells at the beginning of the experiment died by the end of the experiment. A value of -100 means all cells are dead at the end of the experiment.
NCI-60 Human Tumor Cell Lines Screen was performed using the standard one-dose NCI protocol, which is described in more detail at https://dtp.cancer.gov/discovery_development/nci-60/default.htm.
Compounds with GIPRCNT values below 10 were considered active. Activity score was based on GIPRCNT using the following formula: […]
Score is 0 for GIPRCNT values of 100 or above, 50 for GIPRCNT values of 0, and 100 for GIPRCNT values of -100.

Compound	growth
CCCNS(=O)(=O)c1ccc(Cl)cc1	93.6%
O=c1cc(Cl)nc2ccccn12	107%
O=c1[nH]c(=O)c2cc(Cl)cc(Cl)c2[nH]1	94.8%
C=CCc1cc(OC)c(O)c(OC)c1	124%
CCC(=O)C1C(=O)c2ccccc2C1=O	102%
CCCC1OC(c2ccco2)OCC1CC (stereo not given)	102%
C=CC(C)C(C)(C)O (stereo not given)	98.3%
COC1(OC)C2(Cl)C(Cl)=C(Cl)C1(Cl)C1COCC12 (stereo not given)	104%
O=C(O)c1cccc(-n2ncc(Cl)c(Cl)c2=O)c1	117%
OC1Cc2ccccc2C1	98.7%
CCCC(OC(C)=O)c1ccc2c(c1)OCO2 (stereo not given)	97.8%
CC(C)=CCC[C@@H](C)[C@H]1CC[C@@]2(C)C3=C(CC[C@]12C)[C@@]1(C)CC[C@H](O)C(C)(C)[C@@H]1CC3	122%
O=C(OCc1ccccc1)n1nnc2ccccc21	105%
N#C/C(=C\c1ccc(C#N)cc1)C(=O)c1ccccc1	97.4%
CC(C)(C)NCCC(O)c1cc(C(F)(F)F)nc2c(C(F)(F)F)cccc12 (stereo not given)	76.2%
CC(C)C1CCC(C)C(O)C1 (stereo not given)	105%
CC(=O)Nc1ncc(S(=O)(=O)c2ccc([N+](=O)[O-])cc2)s1	113%
COc1cc2c(c(OC)c1OC)-c1ccc(SC)c(=O)cc1[C@@H](NC1OC(CO)C(O)C(O)C1O)CC2 (stereo not given in full)	33%
N#CCCN1C(=O)CCC1C(=O)O (stereo not given)	112%
CCC(C)C1CCC(O)CC1 (stereo not given)	100%

Compound	growth
COc1cccc(N=CNc2cccc(OC)c2)c1	96%
C1C[S+]2CC[S+]1CC2	111%
Ic1cccs1	105%
C/C(=N\N=C(/C)c1cccc([N+](=O)[O-])c1)c1cccc([N+](=O)[O-])c1	96.1%
Cc1ccnc(Nc2nc3ccccc3[nH]2)n1	103%
CC(O)C(F)(F)C(F)(F)C(F)(F)F (stereo not given)	114%
O=C(NCc1ccccc1)c1cccc([N+](=O)[O-])c1	96.7%
NC(=S)c1c(N)n(C2OC(CO)C(O)C2O)c2ncnc(N)c12 (stereo not given)	-25.8% (active)
CC12CCC3c4ccc(O)cc4CCC3C1CCC2=O (stereo not given)	113%
COc1ccc(Nc2cc(Cl)ccc2C(=O)O)cn1	128%
C=CC(C)(C)n1cc(C2=C(O)C(=O)C(c3cn(C(C)(C)C=C)c4ccccc34)=C(O)C2=O)c2ccccc21	89%
C=C(c1ccc(N(C)C)cc1)c1ccc(N(C)C)cc1	29.7%
O=c1cc(C(F)(F)F)[nH]c(=S)[nH]1	101%
OCC1OC(n2ccc3c2ncn2ncnc32)C(O)C1O (stereo not given)	38.4%
CCC(=O)Oc1ccc2ccccc2c1	103%
COc1cc(-c2ccc(NC(=O)CC(C)=O)c(OC)c2)ccc1NC(=O)CC(C)=O	102%
CCCC(=O)CC(=O)c1ccccc1	95.1%
CCCCCC(=O)OCCC1CCCCC1	99.9%
O=C(O)C1CSC(c2ccccc2)N1 (stereo not given)	98.8%
O=C1NCC2CCCC1C2 (stereo not given)	96.8%

Reference: PubChem BioAssay (NCI)
